For 20 compounds, Percent Effect results are on record in ChEMBL document CHEMBL3988442, “University of Dundee, Small-Polar-MMV Screening Library” (2021).

The experiment concerns the target Shiga toxin 2 (Escherichia coli O157:H7) (UniProt P09385+P09386). The experiment is described as follows: E. coli 0.157:H7 Shiga Toxin SOP - stx2 screening assay. The format is functional. Also noted: scale not given: direction of the effect not stated beside the values. Conditions: 30 µM.
Take `Cc1cnc(N2CCC3(CCN(CC4CC4)C3=O)CC2)nc1`: the Percent Effect is -8.57%.

With `CCC(C)NC(=O)Nc1ccc(CN2CCOC2=O)cc1` (stereo not given), the Percent Effect was -47.4%.

As to `Cc1csc([C@@H]2C[C@@H]3CCN(C(=O)c4ccnnc4)C[C@H]3O2)n1`, the Percent Effect was -6.67%.

Consider `Cc1ccc(CC(=O)N2CCOC(c3nc(C(C)(C)C)n[nH]3)C2)cn1` (stereo not given), for which the Percent Effect is -0.658%.

In the case of `Cc1noc(C)c1CNCC1CCCN1c1cccnn1` (stereo not given), the Percent Effect came out at 5.13%.

`Cc1cnc(N2CCn3cc(CNC(=O)CC4CC4)nc3C2)nc1`: the Percent Effect is -22.4%.

Regarding `O=C(Nc1ccc(N2CCCC2)nc1)N1CCc2sccc2C1`, the Percent Effect is -146%.

For the compound `COc1ncccc1NC(=O)c1cccc(C)n1`, the Percent Effect was -22.7%.

On to `Cc1[nH]c(=O)c(C#N)cc1C(=O)N1C[C@@H](CN2CCCC2)C[C@H](CO)C1`, for which the Percent Effect was -3.42%.

As to `CN(C(=O)c1cc(Cl)c[nH]1)C1CCN(c2ccccn2)CC1`, the Percent Effect was 1.72%.

`Cc1ccc(CC(=O)N2Cc3nccn3CC(CN(C)C)C2)cc1` (stereo not given): the Percent Effect is 5.05%.

With `O=C(NCc1ccc(-c2ccn[nH]2)cc1)N1CCC(N2CCCC2)C1` (stereo not given), the Percent Effect is 9.65%.

For the compound `COCC1CC2(CCN(C(=O)c3cc(C)oc3C)CC2)CN1C(C)C` (stereo not given), the Percent Effect was -25.7%.

As for `CCc1nc(C(=O)N2CCN(C)CC2C)nn1-c1ccccc1Cl` (stereo not given), the Percent Effect was 26.3%.

On to `c1ccc(CNC2CCc3ncnn3C2)nc1` (stereo not given), for which the Percent Effect is -65.4%.

As for `CN1CCCC(Cc2ccnc3ccncc23)CC1` (stereo not given), the Percent Effect was -21.3%.

For `CCN1CC(C(=O)NCc2ccccc2-n2cccn2)CC1=O` (stereo not given), the Percent Effect is 20.1%.

As to `CNC(=O)Nc1cc(-c2ccc(Br)cc2)nn1CCO`, the Percent Effect worked out at 7.53%.

For the compound `Cc1nc(CN2CCN(C(=O)c3cc(C4CC4)on3)CC2)cs1`, the Percent Effect came out at 24.9%.

Consider `OC(COc1ccccc1)CN1CCC(c2ccn[nH]2)CC1` (stereo not given), for which the Percent Effect is -7.22%.
